Assay outcomes: PubChem BioAssay, National Center for Advancing Translational Sciences (NCATS)
In the library only some 3.1% were active in any assay of this set; here they are far more common.
TR SRC2 fluor cs – alters Texas Red total fluorescence, flagging assay interference. actives 0.29% (n = 280,000). Potency, µM (highest dose often 106 µM), inactives show top-dose fluorescence change, negative = quenching. TRb/SRC2 Texas Red total fluorescence interference; active = well fitted curve in either direction with a large enough effect; inconclusive = small, poorly fitted or top-dose-only effect
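Human TRβ ligand-binding domain (0.6 uM) and Texas Red SRC2 peptide (20 nM) in Tris buffer with 1 uM T3 and 5% DMSO were incubated with pinned compound for 5 hr at ambient temperature. Total fluorescence was computed as S + 2P (555/632 nm).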
TRb-SRC2 inh – inhibitors of human thyroid hormone receptor beta-SRC2 interaction | Potency, µM (highest dose often 106 µM), for the others: at the top dose activity change, negative = inhibition, actives largely listed as inhibitors | actives 0.065% (n = 280,000) | P10828 | TRbeta-SRC2 peptide binding, fluorescence polarization; receptor liganded with 1 µM T3;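 also: plate controls were bound peptide for no effect and peptide without receptor for full effect; nearly all actives have a fitted effect of over 50% in size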
Target sequence (P10828 whole entry, looked up): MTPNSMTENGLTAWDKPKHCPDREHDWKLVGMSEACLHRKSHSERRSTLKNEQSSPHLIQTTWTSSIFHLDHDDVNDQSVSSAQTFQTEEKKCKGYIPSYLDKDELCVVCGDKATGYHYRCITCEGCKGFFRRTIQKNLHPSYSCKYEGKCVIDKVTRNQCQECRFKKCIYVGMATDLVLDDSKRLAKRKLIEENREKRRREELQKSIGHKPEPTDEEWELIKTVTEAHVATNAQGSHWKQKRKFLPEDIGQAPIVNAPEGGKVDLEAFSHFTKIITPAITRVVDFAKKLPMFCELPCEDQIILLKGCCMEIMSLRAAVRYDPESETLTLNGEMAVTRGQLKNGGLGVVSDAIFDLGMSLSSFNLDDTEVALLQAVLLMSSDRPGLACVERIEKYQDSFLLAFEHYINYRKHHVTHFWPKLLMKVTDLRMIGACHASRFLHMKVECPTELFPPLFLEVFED
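Each compound concentration gave % activity, normalized to unbound and bound Texas Red SRC2 controls, from polarization read after 5 hr ambient incubation with T3-loaded human TRb LBD.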
Tau fluor cs – counter-screen for tau fibril formation inhibitors | tau K18 P301L Alexa594 fluorescence, heparin fibrillization | Potency, µM (highest dose often 57.7 µM), without a hit: at the top dose activity change, negative = decrease | actives 0.93% (n = 280,000) | AID 1463; also: nearly all actives have a fitted effect of over 55% in size
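Human tau K18 P301L (15 uM unlabeled, 0.24 uM Alexa 594-labeled) in 100 mM sodium acetate pH 7 with 20 uM heparin, 6 hr at 37 C. ThT 30 uM added, 1 hr ambient; Alexa 594 FP and total fluorescence read at 555/632 nm.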
Tau FP inhib – inhibitors of human tau fibril formation. P10636. K18 P301L tau heparin fibrillization, Alexa594 FP, 6 h. Potency, µM (series often up to 57.7 µM), for the others: top-dose activity, negative = inhibition, hits mostly inhibitors. actives 0.39% (n = 280,000). AID 1468; also: nearly all actives have a fitted effect of over 55% in size
Target sequence (P10636 561-689 P618L limits assumed): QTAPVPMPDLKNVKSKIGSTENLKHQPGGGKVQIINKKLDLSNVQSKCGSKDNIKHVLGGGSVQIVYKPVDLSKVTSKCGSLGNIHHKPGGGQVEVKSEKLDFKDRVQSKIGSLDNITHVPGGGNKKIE
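Heparin (20 uM) drove fibril formation of recombinant tau K18 P301L, 15 uM unlabeled with 0.24 uM Alexa 594 label, for 6 hr at 37 C in 100 mM sodium acetate pH 7. Fluorescence polarization (555/632 nm) read 1 hr after 30 uM ThT.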
Tau ThT inhib – inhibitors of human tau fibril formation, thioflavin T binding; actives 2.1% (n = 270,000); Potency, µM (highest dose often 57.4 µM), for the others: top-dose activity, negative = inhibition, actives largely listed as inhibitors; recombinant tau K18 P301L (four-repeat tau fragment), heparin-induced fibrillization, ThT fluorescence; P10636; also: nearly all actives have a fitted effect of over 55% in size
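Aggregation was driven by heparin (20 uM final) acting on recombinant tau […] bearing P301L in 100 mM sodium acetate pH 7; fibrils were detected with Thioflavin T.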
Active calls of the source: *; ? = inconclusive; . = no result shown; [ ] = dose if it differs, or a comment. Unless noted, calls follow the shape of the dose curve; as a rule, active = well fitted curve in the direction sought with a large enough effect; inconclusive = small, poorly fitted or top-dose-only effect, or another doubt; inactive = no such curve, though single readings can be large; an effect the other way counts as inactive or inconclusive. Unless noted, % is scaled to controls: 0 for no effect and ±100 for the full control effect; potency is read from the fitted curve at half-maximal effect.

SMILES | TR SRC2 fluor cs | TRb-SRC2 inh | Tau fluor cs | Tau FP inhib | Tau ThT inhib
COc1ccc(N2CCN(c3csc4ccc(Cl)cc4c3=O)CC2)cc1 | -0.5% | 9.5% | -21.6% | 3.9% | 6.31µM*
Cc1ccc([N+](=O)[O-])cc1-c1ccc(/C=C(\C#N)c2[nH]nc(N)c2C#N)o1 | -6.8% | 4.3% | ? | ? | 8.91µM*
Cn1c(=O)c2c(n3c4ccccc4nc13)NC(=O)CC2c1ccccc1F (stereo not given) | -0.6% | 6.0% | -2.9% | -0.9% | -7.1%
CCOC(=O)c1ccc(NC(=O)CCc2c(C)nc3c(c(C)nn3C(C)(C)C)c2C)cc1 | 0.6% | -3.4% | -24.5% | ? | -13.7%
COc1cc(-c2nc3ccccn3c2/N=C/c2cc(OC)c(O)cc2Cl)ccc1O | -1.1% | -5.2% | ? | ? | 14.1µM*
COc1ccc(Cn2c(SCc3ccc(C(=O)NC4CCCCC4)cc3)nc3ccncc32)cc1 | 4.2% | 1.0% | -17.4% | 7.2% | 2.2%
COc1ccc(CCNC(=O)CSc2nc3ccccc3nc2Cc2ccc(Cl)cc2)cc1OC | -1.9% | -4.7% | -13.7% | -5.5% | -2.8%
COc1ccc(N2CSC3=C(C#N)C(c4cc(OC)ccc4OC)CC(=O)N3C2)c(OC)c1 (stereo not given) | 1.4% | -4.6% | ? | 28.2µM* | 12.6µM*
Nc1ccc(C(=O)N(CCO)CCO)cc1 | -1.8% | 3.3% | -3.5% | -2.5% | -6.3%
CC(/C=N/NC(=O)c1cccc([N+](=O)[O-])c1)=C\c1ccccc1 | 1.7% | -33.5% | -13.3% | 5.6% | -11.6%
COc1ccc(-c2ccc(F)cc2)cc1C1C2C=CCC(C)C2C(=O)N1Cc1ccccc1 (stereo not given) | -0.5% | -7.5% | . | . | .
O=C(CSc1nc(-c2ccc(F)cc2)[nH]c1-c1ccc(F)cc1)Nc1ccc2c(c1)OCO2 | -1.7% | 10.1% | ? | ? | ?
O=C(O)c1ccc(N=NNc2cccc([N+](=O)[O-])c2)cc1 | 0.4% | 1.9% | -9.4% | 5.9% | ?
NC(=O)CC(NC(=O)c1ccccc1)c1ccc(NCC2CC2)c([N+](=O)[O-])c1 (stereo not given) | -0.1% | -3.2% | -14.3% | 5.8% | ?
COc1ccc(NC(=O)c2oc3ccccc3c2NC(=O)Cc2coc3ccc(C)cc23)cc1 | -18.7% | 2.3% | ? | ? | -0.7%
COc1ccc(N2CSC3=C(C#N)C(c4cc(OC)c(OC)cc4OC)CC(=O)N3C2)c(OC)c1 (stereo not given) | 4.9% | 1.5% | ? | 12.6µM* | 8.91µM*
O=C(Nc1ccc2c(c1)OCCO2)c1ccccc1F | 1.5% | -8.9% | 6.5% | -2.0% | -8.5%
Nc1cccc(Oc2c(F)c(F)c(Oc3cccc(N)c3)c(F)c2F)c1 | -1.8% | -0.6% | 6.31µM*[quencher] | ? | ?
O=C(Cn1c(=O)n(Cc2ccc3c(c2)OCO3)c(=O)c2ccccc21)Nc1cccc(Cl)c1 | 1.1% | 8.0% | ? | 28.2µM* | ?
O=C(Nc1ccc(F)cc1Cl)c1cnc(N2CCOCC2)c2ccccc12 | 11.2µM*[quencher] | -21.2% | -3.3% | 3.0% | -0.6%
CCCc1cc(-c2n[nH]c(C)c2-c2ccc(C(=O)OCC)o2)c(O)cc1O | -6.3% | 2.2% | 14.1µM*[quencher] | ? | -9.4%
O=C1COc2ccc(-c3cc(-c4ccc(Cl)cc4)c4c(n3)-c3ccccc3OC4)cc2N1 | 10µM*[quencher] | -7.3% | -11.7% | ? | 3.5%
Cc1ccc(NS(=O)(=O)c2cc([N+](=O)[O-])ccc2NNC(=S)Nc2cc(C)ccc2C)c(C)c1 | -0.5% | 3.0% | 12.6µM*[quencher] | 4.2% | ?
Cc1ccc(N2CC(c3nc(-c4ccc(Cl)cc4)no3)CC2=O)cc1F (stereo not given) | 0.2% | -8.8% | 0.5% | 2.9% | 4.5%
CCOc1ccc2[nH]c(=O)c(C(c3nnnn3Cc3ccco3)N3CCN(C)CC3)cc2c1 (stereo not given) | -8.2% | ? | -19.1% | ? | 14.1µM*
SMILES | TR SRC2 fluor cs | TRb-SRC2 inh | Tau fluor cs | Tau FP inhib | Tau ThT inhib
CCC(=O)/C=C/C1C(C)=CCCC1(C)C (stereo not given) | -0.2% | -1.8% | . | . | .
Cc1[nH]c2ccccc2c1C1(O)C(=O)N(Cc2ccccc2)c2ccc(Br)cc21 (stereo not given) | -5.9% | 9.0% | 11.2µM*[quencher] | 2.2% | ?
O=C(NCc1ccccc1)c1ccc(Cl)cc1 | -0.6% | -2.7% | -25.1% | -7.1% | .
COc1ccc(C2NC3=C(CCC3)C3(C#N)C4(N=C(N)C23C#N)OCCO4)cc1 (stereo not given) | -4.5% | 8.2% | -9.1% | -12.5% | ?
CC(=O)NC1=NC(=O)/C(=C/c2cn(C(C)=O)nc2-c2ccccc2)S1 | -0.7% | 15.1% | -22.2% | ? | 28.2µM*
CC1CC1c1ccc(/C=C(\C#N)C(=O)Nc2cc(Cl)ccc2Cl)o1 (stereo not given) | -8.5% | 6.0% | -11.2% | -10.7% | -8.3%
CCOc1ccccc1C1C(C(=O)Nc2ccccc2)=C(C)Nc2nc(SCC(=O)c3ccc(C)cc3)nn21 (stereo not given) | -2.2% | 2.0% | -18.7% | ? | ?
CCOc1ccc(S(=O)(=O)Nc2cccc(-c3ccc(N4CCCC4)nn3)c2)cc1 | 20µM*[quencher] | -7.3% | -27.9% | -5.7% | -8.7%
O=C(Nc1ccc(Cl)cc1)c1cnn2c1NC(c1ccccc1)=CC2c1ccccc1 (stereo not given) | 3.9% | -0.4% | 10µM*[quencher] | ? | ?
COCc1cc(C)nc2sc3c(c12)NC(c1ccc(O)cc1)N(c1ccc(OC)cc1)C3=O (stereo not given) | -1.4% | -7.8% | ? | 0.8% | -7.3%
C/C(=N\Nc1nc2ccccc2s1)c1ccc(Br)s1 | -3.5% | -3.1% | 11.2µM*[quencher] | ? | ?
Cc1[nH]n(C(N)=S)c(=O)c1N=Nc1ccc2ccccc2c1 | -6.4% | -4.0% | ? | 3.0% | 2.82µM*
Oc1cccc2ccc[n+](CC(O)Cn3c4ccccc4c4ccccc43)c12 (stereo not given) | 0.891µM*[quencher] | -11.6% | ? | 13.8% | ?
CCN(CC)c1ccc(CNS(=O)(=O)c2cc3c(cc2C)NC(=O)CO3)cc1 | -1.3% | -3.1% | -18.7% | 8.8% | -1.6%
COc1ccc(OC2C=CC(C#Cc3ccc(Br)cc3)OC2CO)c(C(C)(C)C)c1 (stereo not given) | 0.5%[11.2 µM] | 5.7%[11.2 µM] | -23.5%[11.6 µM] | -2.5%[11.6 µM] | ?
CCn1c2ccccc2c2cc(NC(=O)COC(=O)c3ccccc3F)ccc21 | 2.0% | -15.5% | -26.0% | 0.8% | -6.8%
CCCCc1nc2ccc(S(=O)(=O)O)cc2[nH]1 | -1.9% | 3.5% | 8.5% | -2.7% | 6.8%
CCC1=C2CC[C@H]3C(=O)N(c4ccccc4)C(=O)[C@H]3[C@H]2[C@@]2(C)C(=O)N(Cc3ccccc3)C(=O)N2C1=O | -2.9% | 3.8% | 1.7% | 6.6% | -6.9%
N#C/C(=N\Nc1ccc([N+](=O)[O-])cc1)C(=N)N1CCOCC1 | -6.1% | -9.8% | 0.6% | 5.0% | ?
c1cc(Nc2cccc3nccnc23)c2nccnc2c1 | -4.0% | -4.6% | -28.4% | -2.8% | 5.01µM*
CCCN1C/C(=C/c2ccc3c(c2)OCO3)C(=O)/C(=C/c2ccc3c(c2)OCO3)C1 | -0.9% | -4.5% | -21.7% | ? | 22.4µM*
c1ccc(-n2nnnc2CN2CCOCC2)cc1 | 1585µM*[quencher] | -21.8%[53 µM] | 2.7% | 3.8% | 3.8%
